# Data from the supplement of paper PMC8728848.
# The entries come from a sample that favours the strongest signals as a whole.
# B1: Clone730PsrP (Streptococcus pneumoniae) (protein)
# chain: MDHHHHHHHHHHASENLYFQGAMVVGSQTAAATEATAKKVEEDRKKPASDYVASVTNVNLQSYAKRRKRSVDSIEQLLASIKNAAVFSGNTIVNGAPAINASLNIAKSETKVYTGEGVDSVYRVPIYYKLKVTNDGSKLTFTYTVTYVNPKTNDLGNISSMRPGYSIYNSGTSTQTMLTLGSDLGKPSGVKNYITDKNGRQVLSYNTSTMTTQGSGYTWGNGAQMNGFFAKKGYGLTSSWTVPITGTDTSFTFTPYAARTDRIGINYFNGGGKVVESSTT
# What was measured:
# Test in all cases: glycan array binding signal (z-score within array); higher = stronger binding
# Conditions in all cases: glycan notation: IUPAC condensed, linker removed
# [1] = molecular target: Fuc(a1-2)Gal
# Procedure, shortened: (§1)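 Glycan array binding is given as a within-array Z-score, which can be read as non-binding when negative. The arrays, 3228 of them, came from the Consortium for Functional Glycomics database and were retained only where the protein sequence was available. Z-scores were averaged across arrays of the same protein sequence at different concentrations or buffers and across linkers.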
# [2] = molecular target: Fuc(a1-2)Gal(b1-3)GlcNAc(b1-3)[Fuc(a1-2)Gal(b1-3)GlcNAc(b1-6)]GalNAc
# Procedure, shortened: as §1
# [3] = molecular target: Fuc(a1-2)Gal(b1-3)[Fuc(a1-4)]GlcNAc(b1-2)Man(a1-3)[Fuc(a1-2)Gal(b1-3)[Fuc(a1-4)]GlcNAc(b1-2)Man(a1-6)]Man(b1-4)GlcNAc(b1-4)[Fuc(a1-6)]GlcNAc(b1-4)[Fuc(a1-6)]GlcNAc
# Procedure, shortened: as §1
# [4] = molecular target: Fuc(a1-2)Gal(b1-4)GlcNAc(b1-2)Man(a1-3)[Fuc(a1-2)Gal(b1-4)GlcNAc(b1-2)Man(a1-6)]Man(b1-4)GlcNAc(b1-4)GlcNAc
# Procedure, shortened: as §1
# [5] = molecular target: Fuc(a1-2)Gal(b1-4)GlcNAc(b1-6)GalNAc
# Procedure, shortened: as §1
# [6] = molecular target: Fuc(a1-2)Gal6S(b1-4)Glc
# Procedure, shortened: as §1
# [7] = molecular target: Fuc(a1-2)[Gal(a1-3)]Gal(b1-4)[Fuc(a1-3)]GlcNAc(b1-3)GalNAc
# Procedure, shortened: as §1
# [8] = molecular target: Fuc(a1-2)[GalNAc(a1-3)]Gal(b1-4)GlcNAc(b1-2)Man(a1-3)[Fuc(a1-2)[GalNAc(a1-3)]Gal(b1-4)GlcNAc(b1-2)Man(a1-6)]Man(b1-4)GlcNAc(b1-4)[Fuc(a1-6)]GlcNAc
# Procedure, shortened: as §1
# [9] = molecular target: Fuc(a1-2)[GalNAc(a1-3)]Gal(b1-4)[Fuc(a1-3)]GlcNAc(b1-3)GalNAc
# Procedure, shortened: as §1
# [10] = molecular target: Fuc(a1-3)[GalNAc(b1-4)]GlcNAc
# Procedure, shortened: as §1
# [11] = molecular target: Fuc(a1-3)[GalNAc(b1-4)]GlcNAc6S
# Procedure, shortened: as §1
# [12] = molecular target: Gal(a1-2)Gal
# Procedure, shortened: as §1
# [13] = molecular target: Gal(a1-3)Gal(b1-4)GlcNAc(b1-6)GalNAc
# Procedure, shortened: as §1
# [14] = molecular target: Gal(b1-3)GalNAc(b1-4)[Neu5Ac(a2-3)]Gal(b1-4)Glc
# Procedure, shortened: as §1
# [15] = molecular target: Gal(b1-3)GlcNAc(b1-2)[Gal(b1-3)GlcNAc(b1-6)]Man(a1-6)[Gal(b1-3)GlcNAc(b1-2)Man(a1-3)]Man(b1-4)GlcNAc(b1-4)GlcNAc
# Procedure, shortened: as §1
# [16] = molecular target: Gal(b1-3)GlcNAc(b1-3)Gal(b1-4)GlcNAc(b1-2)Man(a1-3)[Gal(b1-3)GlcNAc(b1-3)Gal(b1-4)GlcNAc(b1-2)Man(a1-6)]Man(b1-4)GlcNAc(b1-4)GlcNAc
# Procedure, shortened: as §1
# [17] = molecular target: Gal(b1-3)GlcNAc(b1-3)Gal(b1-4)[Fuc(a1-3)]GlcNAc(b1-6)[Gal(b1-3)GlcNAc(b1-3)]Gal(b1-4)Glc
# Procedure, shortened: as §1
# [18] = molecular target: Gal(b1-3)GlcNAc(b1-6)GalNAc
# Procedure, shortened: as §1
# [19] = molecular target: Gal(b1-3)[Neu5Ac(a2-6)]GalNAc
# Procedure, shortened: as §1
# [20] = molecular target: Gal(b1-4)GalNAc(a1-3)[Fuc(a1-2)]Gal(b1-4)GlcNAc
# Procedure, shortened: as §1
# [21] = molecular target: Gal(b1-4)GlcNAc(b1-2)Man(a1-3)[Gal(b1-4)GlcNAc(b1-2)Man(a1-6)][GlcNAc(b1-4)]Man(b1-4)GlcNAc(b1-4)[Fuc(a1-6)]GlcNAc
# Procedure, shortened: as §1
# [22] = molecular target: Gal(b1-4)GlcNAc(b1-2)[Gal(b1-4)GlcNAc(b1-4)]Man(a1-3)[Gal(b1-4)GlcNAc(b1-2)Man(a1-6)]Man(b1-4)GlcNAc(b1-4)GlcNAc
# Procedure, shortened: as §1
# [23] = molecular target: Gal3S(b1-4)GlcNAc
# Procedure, shortened: as §1
# [24] = molecular target: Gal3S(b1-4)[Fuc(a1-3)]GlcNAc
# Procedure, shortened: as §1
# [25] = molecular target: Gal3S6S(b1-4)GlcNAc6S
# Procedure, shortened: as §1
# [26] = molecular target: Gal4S6S(b1-4)GlcNAc
# Procedure, shortened: as §1
# [27] = molecular target: GalNAc(b1-4)Gal(b1-4)Glc
# Procedure, shortened: as §1
# [28] = molecular target: GalNAc(b1-4)GlcNAc
# Procedure, shortened: as §1
# [29] = molecular target: Glc(a1-4)Glc(a1-4)Glc(a1-4)Glc
# Procedure, shortened: as §1
# [30] = molecular target: Glc(a1-6)Glc(a1-6)Glc
# Procedure, shortened: as §1
# [31] = molecular target: Glc(a1-6)Glc(a1-6)Glc(a1-6)Glc
# Procedure, shortened: as §1
# [32] = molecular target: GlcNAc(b1-3)Gal(b1-4)GlcNAc(b1-3)Gal(b1-4)GlcNAc
# Procedure, shortened: as §1
# [33] = molecular target: GlcNAc(b1-3)Gal(b1-4)GlcNAc(b1-3)Gal(b1-4)GlcNAc(b1-3)Gal(b1-4)GlcNAc(b1-2)Man(a1-3)[GlcNAc(b1-3)Gal(b1-4)GlcNAc(b1-3)Gal(b1-4)GlcNAc(b1-3)Gal(b1-4)GlcNAc(b1-2)Man(a1-6)]Man(b1-4)GlcNAc(b1-4)GlcNAc
# Procedure, shortened: as §1
# [34] = molecular target: GlcNAc(b1-3)[GlcNAc(b1-4)][GlcNAc(b1-6)]GlcNAc
# Procedure, shortened: as §1
# [35] = molecular target: Man(a1-3)[Man(a1-6)]Man
# Procedure, shortened: as §1
# [36] = molecular target: Man(a1-3)[Man(a1-6)]Man(a1-6)[Man(a1-3)]Man
# Procedure, shortened: as §1
# [37] = molecular target: Man(a1-3)[Man(a1-6)]Man(b1-4)GlcNAc(b1-4)[Fuc(a1-6)]GlcNAc
# Procedure, shortened: as §1
# [38] = molecular target: Man(a1-6)Man
# Procedure, shortened: as §1
# [39] = molecular target: Neu5Ac(a2-3)Gal(b1-3)GlcNAc(b1-2)Man(a1-3)[Neu5Ac(a2-3)Gal(b1-3)GlcNAc(b1-2)Man(a1-6)]Man(b1-4)GlcNAc(b1-4)GlcNAc
# Procedure, shortened: as §1
# [40] = molecular target: Neu5Ac(a2-3)Gal(b1-4)GlcNAc(b1-2)Man
# Procedure, shortened: as §1
# [41] = molecular target: Neu5Ac(a2-3)Gal(b1-4)GlcNAc(b1-2)Man(a1-3)[GlcNAc(b1-4)][Neu5Ac(a2-3)Gal(b1-4)GlcNAc(b1-2)Man(a1-6)]Man(b1-4)GlcNAc(b1-4)GlcNAc
# Procedure, shortened: as §1
# [42] = molecular target: Neu5Ac(a2-3)Gal(b1-4)GlcNAc(b1-2)Man(a1-3)[Neu5Ac(a2-3)Gal(b1-4)GlcNAc(b1-2)Man(a1-6)]Man(b1-4)GlcNAc(b1-4)[Fuc(a1-6)]GlcNAc
# Procedure, shortened: as §1
# [43] = molecular target: Neu5Ac(a2-3)Gal(b1-4)GlcNAc(b1-3)Gal
# Procedure, shortened: as §1
# [44] = molecular target: Neu5Ac(a2-3)Gal(b1-4)GlcNAc(b1-3)Gal(b1-4)GlcNAc(b1-3)Gal(b1-4)GlcNAc(b1-2)Man(a1-3)[Neu5Ac(a2-3)Gal(b1-4)GlcNAc(b1-3)Gal(b1-4)GlcNAc(b1-3)Gal(b1-4)GlcNAc(b1-2)Man(a1-6)]GalNAc
# Procedure, shortened: as §1
# [45] = molecular target: Neu5Ac(a2-3)Gal(b1-4)[Fuc(a1-3)]GlcNAc6S
# Procedure, shortened: as §1
# [46] = molecular target: Neu5Ac(a2-3)[GalNAc(b1-4)]Gal(b1-4)Glc
# Procedure, shortened: as §1
# [47] = molecular target: Neu5Ac(a2-6)Gal(b1-4)GlcNAc(b1-2)Man(a1-6)[GlcNAc(b1-2)Man(a1-3)]Man(b1-4)GlcNAc(b1-4)GlcNAc
# Procedure, shortened: as §1
# [48] = molecular target: Neu5Ac(a2-6)Gal(b1-4)GlcNAc(b1-3)Gal(b1-4)GlcNAc(b1-3)Gal(b1-4)GlcNAc(b1-2)Man(a1-3)[Neu5Ac(a2-6)Gal(b1-4)GlcNAc(b1-3)Gal(b1-4)GlcNAc(b1-3)Gal(b1-4)GlcNAc(b1-2)Man(a1-6)]GalNAc
# Procedure, shortened: as §1
# [49] = molecular target: Neu5Ac(a2-6)Gal(b1-4)GlcNAc(b1-3)Gal(b1-4)GlcNAc(b1-6)[Gal(b1-3)]GalNAc
# Procedure, shortened: as §1
# [50] = molecular target: Neu5Ac(a2-6)Gal(b1-4)GlcNAc(b1-3)[Neu5Ac(a2-6)Gal(b1-4)GlcNAc(b1-6)]GalNAc
# Procedure, shortened: as §1
# [51] = molecular target: Neu5Gc(a2-8)Neu5Gc(a2-3)Gal(b1-4)GlcNAc(b1-3)Gal(b1-4)GlcNAc
# Procedure, shortened: as §1
# [52] = molecular target: Neu5Gc(a2-8)Neu5Gc(a2-6)Gal(b1-4)GlcNAc
# Procedure, shortened: as §1
binder,measurement,setting,value
B1,glycan array binding signal (z-score),[1],0.412
same,glycan array binding signal (z-score),[2],1.96
same,glycan array binding signal (z-score),[3],-0.364
same,glycan array binding signal (z-score),[4],-0.472
same,glycan array binding signal (z-score),[5],1.79
same,glycan array binding signal (z-score),[6],-0.11
same,glycan array binding signal (z-score),[7],-0.513
same,glycan array binding signal (z-score),[8],2.17
same,glycan array binding signal (z-score),[9],0.059
same,glycan array binding signal (z-score),[10],0.389
same,glycan array binding signal (z-score),[11],0.499
same,glycan array binding signal (z-score),[12],-0.461
same,glycan array binding signal (z-score),[13],-0.459
same,glycan array binding signal (z-score),[14],2.82
same,glycan array binding signal (z-score),[15],19.3
same,glycan array binding signal (z-score),[16],-0.281
same,glycan array binding signal (z-score),[17],-0.518
same,glycan array binding signal (z-score),[18],-0.605
same,glycan array binding signal (z-score),[19],-0.508
same,glycan array binding signal (z-score),[20],-0.441
same,glycan array binding signal (z-score),[21],-0.249
same,glycan array binding signal (z-score),[22],-0.616
same,glycan array binding signal (z-score),[23],0.189
same,glycan array binding signal (z-score),[24],0.82
same,glycan array binding signal (z-score),[25],-0.38
same,glycan array binding signal (z-score),[26],-0.324
same,glycan array binding signal (z-score),[27],1.39
same,glycan array binding signal (z-score),[28],0.829
same,glycan array binding signal (z-score),[29],2.03
same,glycan array binding signal (z-score),[30],-0.273
same,glycan array binding signal (z-score),[31],2.73
same,glycan array binding signal (z-score),[32],-0.488
same,glycan array binding signal (z-score),[33],-0.481
same,glycan array binding signal (z-score),[34],-0.013
same,glycan array binding signal (z-score),[35],0.888
same,glycan array binding signal (z-score),[36],2.14
same,glycan array binding signal (z-score),[37],-0.591
same,glycan array binding signal (z-score),[38],3.24
same,glycan array binding signal (z-score),[39],0.657
same,glycan array binding signal (z-score),[40],1.83
same,glycan array binding signal (z-score),[41],-0.507
same,glycan array binding signal (z-score),[42],-0.658
same,glycan array binding signal (z-score),[43],-0.586
same,glycan array binding signal (z-score),[44],1.38
same,glycan array binding signal (z-score),[45],1.98
same,glycan array binding signal (z-score),[46],-0.647
same,glycan array binding signal (z-score),[47],-0.372
same,glycan array binding signal (z-score),[48],0.355
same,glycan array binding signal (z-score),[49],-0.382
same,glycan array binding signal (z-score),[50],-0.567
same,glycan array binding signal (z-score),[51],-0.565
same,glycan array binding signal (z-score),[52],-0.41
